ATXN viability: cell viability loss in ATXN counter-screen. Potency, µM (doses to about 56.7 µM), actives largely listed as cytotoxic. hit rate 0.49% among 400,000. S2 cells (HEK-293 line with an ATXN2-luciferase reporter) viability, CellTiter-Fluor protease fluorescence, 24 h. AID 651635; also: potency is read from the fitted curve at half-maximal effect; nearly all actives have a fitted effect of over 40% in size
HepG2 viability: HepG2 cytotoxicity, counter-screen for TGF-b inhibitors; HepG2 CAGA-GFP viability, ATP luminescence, 18 h; Potency, µM (series often up to 46.1 µM), inactives show at the highest dose activity change, negative = cytotoxicity, usual class: cytotoxic; hit rate 0.76% among 410,000; also: potency is read from the fitted curve at half-maximal effect
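HepG2 CAGA-GFP cells (1000/well, DMEM with 1% FBS) received compound, then TGF-beta at 500 pg/mL final, and were incubated 18 hours at 37 degrees C. Viability was read by CellTiter-Glo luminescence. Media-only wells were set as complete cell-killing and DMSO as no toxicity.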
ATXN2 expr inh: inhibitors of ATXN2 expression; HEK-293 ATXN2-luciferase reporter, luminescence, 24 h; Potency, µM (top dose mostly 57 µM), inactives show at the top dose activity change, negative = inhibition, actives largely listed as inhibitors; hit rate 0.72% among 360,000; also: potency is read from the fitted curve at half-maximal effect; % is scaled to controls: 0 for no effect and ±100 for the full control effect; nearly all actives have a fitted effect of over 55% in size
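ATXN2-luciferase reporter cells (luciferase flanked by upstream and downstream ATXN2 gene portions) were treated 24 h at 37 °C with compounds at up to 57 uM. SteadyGlo luminescence gave expression; GF-AFC fluorescence gave viability.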
IL-1B inflam inh: inhibitors of inflammasome signaling (IL-1 beta secretion) | THP-1 LPS/ATP IL-1B secretion, AlphaLISA, 16 h; active compounds read low | activity change, % at 57.5 µM | hit rate 4.7% among 360,000 | AID 743279; in the data active = activity change below about -50%; inconclusive = mostly about -30% to -49%; also: % is scaled to controls: 0 for no effect and ±100 for the full control effect
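THP-1 cells pretreated 1 hr with compounds (up to 57.5 uM final), then stimulated with LPS (250 ng/mL final) plus ATP (1.25 mM final); secreted IL-1B measured by AlphaLISA after 16 hr, decreased signal indicating inhibition.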
TGFb inhibitor: TGF-b pathway inhibition | HepG2 CAGA-GFP TGF-b/SMAD3 reporter, GFP fluorescence, 18 h; TGF-beta stimulated, 500 pg/mL final | AID 588855 | Potency, µM (highest dose often 46.1 µM), without a hit: at the top dose activity, negative = inhibition, actives largely listed as inhibitors | hit rate 1.2% among 410,000; also: potency is read from the fitted curve at half-maximal effect; % is scaled to controls: 0 for no effect and ±100 for the full control effect; nearly all actives have a fitted effect of over 65% in size
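HEPG2 CAGA-GFP, 1000 cells/well; 2 h settle, 37 C; cpd via pin tool; TGF-b 500 pg/mL final; 18 h, 37 C; GFP imaging ex488/em500-530; %Activity normalised to -TGF-b and +DMSO controls; CRC fit, curve class.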
Starred values were filed as active, the others as inactive; i = inactive; ? = inconclusive; . = no result shown; ! = not active in a repeat; [ ] = another dose, or the depositor's remark. Compounds with a hit are over-represented: about 5.7% of the library has one in this group of screens. Unless noted, calls follow the shape of the dose curve; as a rule, active = well fitted curve in the direction sought with a large enough effect; inconclusive = small, poorly fitted or top-dose-only effect, or another doubt; inactive = no such curve, though single readings can be large; an effect the other way counts as inactive or inconclusive.

SMILES | ATXN viability | HepG2 viability | ATXN2 expr inh | IL-1B inflam inh | TGFb inhibitor
CC[n+]1c(/C=C/N(C)c2ccccc2)sc2ccc(Cl)cc21 | . | -34% | ? | -100* | ?
Cn1cc(C(=O)OCC(=O)NC2CCCC2)c2ccccc21 | ? | 6% | 2% | -8 | 4%
O=C(Nc1ccc(Br)cc1)c1ccc(F)c(S(=O)(=O)N2CCCc3ccccc32)c1 | . | -20% | . | . | ?
COc1cccc(NC(=O)Cn2cc(C(=O)c3ccccc3)c3ccccc32)c1 | . | -18% | . | . | 10µM*
COc1ccc(-n2c(/C=C/c3ccc(O)c(OC)c3)nc3ccccc3c2=O)cc1 | . | -20% | . | -67* | 33%
CC(C)Oc1ccc(CNC(=O)Oc2ccccc2)cc1 | ? | -21% | ? | 0 | -21%
C[C@@H](N)C(=O)c1ccccc1 | i | . | . | . | .
CCN(CC)C(=O)Cn1cc(S(=O)(=O)CC(=O)NCc2ccc(C)cc2)c2ccccc21 | ? | 0% | -1% | -3 | 8%
C[N+](C)(C)CC1CCCC(C[N+](C)(C)C)C1=O (configuration not stated) | ? | -84% | ? | -23 | 13µM*
O=C1c2ccccc2C2(c3ccc(Cl)cc3)NCCN12 (configuration not stated) | i | -18% | 0% | -53* | 13%
CC(=O)OC(C)(C)/C=C/C(=O)[C@](C)(O)[C@H]1[C@H](O)C[C@@]2(C)[C@@H]3CC=C4[C@H](C[C@H](O)C(=O)C4(C)C)[C@]3(C)C(=O)C[C@]12C | . | -82% | 14µM* | -112* | 2.8µM*
Fc1cc(Br)ccc1CBr | i | . | 12% | . | .
COC(=O)[C@H]1[C@@H](OC(=O)c2ccccc2)C[C@@H]2CC[C@H]1N2C | i | . | . | . | .
COc1cccc(C(=O)C2CCCN(Cc3cccc(C)n3)C2)c1 (configuration not stated) | ? | -34% | . | 18 | ?
CCN1C(=O)c2ccccc2Sc2ccc(NC(=O)Nc3ccc(Br)c(C)c3)cc21 | ? | -2% | ? | . | ?
CCCCOc1ccc(CCN)cc1Cl | i | -76% | -3% | -69* | ?
Clc1cccc(CNCCc2ccc3c(c2)OCO3)c1 | i | -17% | -10% | -81* | 5%
CC(C)[C@]12O[C@@H]1[C@@H]1O[C@]13[C@]1(O[C@H]1C[C@@H]1C4=C(CC[C@@]13C)C(=O)OC4)[C@H]2O | . | . | 0.12µM* | . | .
CN(C)CCc1c[nH]c2cccc(O)c12 | i | . | ? | . | .
Cc1ccc(Cl)cc1NC(=O)Cn1c(=O)oc2cc(S(=O)(=O)N3CCCCCC3)ccc21 | . | -56% | . | . | ?
CC(=O)OC(C)(C)/C=C/C(=O)C(C)(O)C1C(O)CC2(C)C3CC=C4C(CC(O)C(=O)C4(C)C)C3(C)C(=O)CC12C (configuration not stated) | . | 17% | ? | -99* | ?
CCO/N=C(\CC)C1=C(O)CC(c2c(C)cc(C)cc2C)CC1=O (configuration not stated) | ? | . | 36%[116 µM] | . | .
O=C1C=CC(=O)C2C1C1(Cl)C(Cl)=C(Cl)C2(Cl)C1(Cl)Cl (configuration not stated) | ? | -93% | -31% | -103* | ?
O=C(NC(c1cccnc1)C(F)(F)F)c1cnn(-c2nccc(-c3cccs3)n2)c1C1CC1 (configuration not stated) | i | . | . | . | .
COC(=O)C1=C(c2ccc(-c3ccccc3)c(F)c2)C[C@@H]2CC[C@H]1N2C(=O)NC1CCCCC1 | i | -19% | -16% | -60* | -20%
CCOC(=O)[C@]12Cc3cc(C)ccc3[C@H]1N(Cc1ccccc1)C(=O)c1ccccc12 | ? | -21% | ? | -3 | 10µM*
